# Activity calls are given as the source filed them. Unless noted, no rule for the calls is given here.
# What was measured:
# [1] = system: Wnt5a (protein binding on small-molecule microarray); assay: small molecules binding Wnt5a protein – biophysical, small-molecule microarray, 635/667 nm fluorescence, primary screen (AID 1142); conditions: 635 nm fluorescence, higher = more signal;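 also: fluorescence read at 667 nm with signal to noise per printed feature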
# [2] = ATP-based viability of Huh7 replicon cells – cell-based, CellTiter-Glo luminescence, basal, 48 h, cytotoxicity control for HCV replication inhibitor project, primary screen (AID 1143); conditions: higher = more signal, called active from +8 up or from −8 down;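 also: Huh7 hepatoma cells carrying a hepatitis C replication reporter with no stimulus; test concentration not given here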
# [3] = Pseudomonas biofilm growth suppression – PAO1 strain, BacTiter-Glo luminescence, LB-PBS, primary screen (AID 1144); conditions: P. aeruginosa PAO1 biofilm, 12 h, higher = more signal
# [4] = basal CRE-LacZ reporter activity in PC12 – cell-based, unstimulated, primary screen (AID 1145); conditions: no forskolin, luminescence, 4.5 h, higher = more signal, called active from +8 up or from −8 down
# [5] = forskolin-driven CRE-LacZ activity in PC12 – cell-based, CRE-LacZ reporter, forskolin-stimulated, primary screen (AID 1146); conditions: luminescence, 4.5 h, higher = more signal, called active from +8 up or from −8 down;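 also: PC12 cells with 6xCRE LacZ reporter stimulated by forskolin 10 µM; beta-galactosidase reporter signal reflecting CREB driven transcription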
# [6] = target: Streptavidin (Streptomyces avidinii) (UniProt P22629); assay: compounds binding control protein streptavidin – biophysical, small-molecule microarray, 635/667 nm fluorescence, artefact control for SMM compound annotation, primary screen (AID 1147); conditions: higher = more signal;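 also: signal reflects streptavidin binding to arrayed compounds as a control protein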
# Chain of Streptavidin (Streptomyces avidinii) (P22629 whole entry, looked up): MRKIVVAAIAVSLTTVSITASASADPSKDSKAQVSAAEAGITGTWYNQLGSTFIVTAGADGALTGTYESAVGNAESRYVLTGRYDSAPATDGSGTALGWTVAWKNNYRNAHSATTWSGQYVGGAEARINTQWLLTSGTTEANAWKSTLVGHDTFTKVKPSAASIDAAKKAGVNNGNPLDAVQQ
# [7] = probe aInhba binding on compound microarray – biochemical, small-molecule microarray, 635/667 nm fluorescence, primary screen (AID 1148); conditions: higher = more signal;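 also: score merges 667nm spot fluorescence with signal-to-noise for antibody binding to printed compounds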
# [8] = target: Torsin-1A (Homo sapiens) (UniProt O14656); assay: TOR1A wild-type binding on microarray – cell lysate, small-molecule microarray, lysate, 635/667 nm, primary screen (AID 1149); conditions: COS7 hTOR1A-WT lysate, 635 nm fluorescence, higher = more signal
# Chain of Torsin-1A (Homo sapiens) (O14656 whole entry, looked up): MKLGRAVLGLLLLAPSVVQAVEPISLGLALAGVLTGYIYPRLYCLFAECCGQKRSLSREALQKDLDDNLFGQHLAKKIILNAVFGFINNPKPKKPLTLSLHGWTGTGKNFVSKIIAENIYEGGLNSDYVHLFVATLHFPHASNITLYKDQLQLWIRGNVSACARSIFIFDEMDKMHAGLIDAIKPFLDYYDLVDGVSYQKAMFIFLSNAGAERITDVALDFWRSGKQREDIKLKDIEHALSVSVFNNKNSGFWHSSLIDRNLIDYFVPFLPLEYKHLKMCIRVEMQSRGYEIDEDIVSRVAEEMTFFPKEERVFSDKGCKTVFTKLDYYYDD
# [9] = target: Torsin-1A (Homo sapiens) (UniProt O14656); assay: torsin A mutant lysate binding on microarrays – cell lysate, small-molecule microarray, COS7 lysate, 635/667 nm fluorescence, primary screen (AID 1150); conditions: COS7 hTOR1A mutant lysate, 635 nm fluorescence, higher = more signal;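 also: score pools 667 nm emission and signal to noise measuring lysate protein binding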
# [10] = system: Sonic hedgehog protein (Shh); assay: Sonic hedgehog microarray binding compounds – biochemical, small-molecule microarray, 635/667 nm fluorescence, primary screen (AID 1151); conditions: 635 nm fluorescence, higher = more signal;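 also: Shh protein binding to compounds spotted on small-molecule microarray slides; score combines spot fluorescence intensity with signal-to-noise across triplicate slides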
# [11] = optical density shifts of acrAB sulA E. coli – strain DRC41, OD650, 48 h, E. coli filamentation inducer project, primary screen (AID 1152); conditions: higher = more signal, called active from +8 up or from −8 down;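 also: E. coli MC1000 strain DRC41 lacking acrAB efflux pump and sulA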
# [12] = probe aLefty1 binding on compound microarray – biochemical, small-molecule microarray, 635/667 nm fluorescence, primary screen (AID 1153); conditions: higher = more signal;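 also: score merges spot fluorescence with signal-to-noise ratio from the scanned slide images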
# [13] = plasmodial surface anion channel blockers, osmotic lysis – cell-based, P. falciparum Indochina, OD700, 1 h, primary screen (AID 1154); conditions: P. falciparum Indochina infected RBC osmotic lysis, higher = more signal, called active from +8 up or from −8 down
# [14] = plasmodial surface anion channel blockers, osmotic lysis – cell-based, P. falciparum Indochina, OD700, 2 h, primary screen (AID 1155);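 also: lysis reports solute entry through the parasite surface anion channel PSAC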; conditions: P. falciparum Indochina infected erythrocytes, higher = more signal, called active from +8 up or from −8 down
# [15] = changes in parasitized red cell lysis, either direction – P. falciparum Indochina, OD700, 3 h, PSAC antagonist project, primary screen (AID 1156); conditions: P. falciparum-infected erythrocytes, osmotic lysis, higher = more signal, called active from +8 up or from −8 down
# [16] = plasmodial surface anion channel blockers, osmotic lysis – cell-based, P. falciparum Indochina, OD700, 18 h, primary screen (AID 1157); conditions: P. falciparum Indochina infected erythrocytes, osmotic lysis OD700, 18 h; higher = more signal, called active from +8 up or from −8 down
# [17] = S6 kinase pathway phospho-S6 level changes – cell-based, A549, cytoblot, luminescence, serum-stimulated, primary screen (AID 1158); conditions: 5 h, higher = more signal;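 also: serum-stimulated A549 lung adenocarcinoma cells; signal is phosphorylated S6 detected by cytoblot immunostaining with HRP secondary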
# [18] = target: NADPH oxidase 2 (Homo sapiens) (UniProt P04839); assay: compounds shifting NOX2 Amplex Red fluorescence – cell-based, HEK293-NOX2, PMA-stimulated, NOX inhibitor project, primary screen (AID 1159); conditions: 45 min, higher = more signal, called active from +8 up or from −8 down; also: test concentration not given here
# Chain of NADPH oxidase 2 (Homo sapiens) (P04839 whole entry, looked up): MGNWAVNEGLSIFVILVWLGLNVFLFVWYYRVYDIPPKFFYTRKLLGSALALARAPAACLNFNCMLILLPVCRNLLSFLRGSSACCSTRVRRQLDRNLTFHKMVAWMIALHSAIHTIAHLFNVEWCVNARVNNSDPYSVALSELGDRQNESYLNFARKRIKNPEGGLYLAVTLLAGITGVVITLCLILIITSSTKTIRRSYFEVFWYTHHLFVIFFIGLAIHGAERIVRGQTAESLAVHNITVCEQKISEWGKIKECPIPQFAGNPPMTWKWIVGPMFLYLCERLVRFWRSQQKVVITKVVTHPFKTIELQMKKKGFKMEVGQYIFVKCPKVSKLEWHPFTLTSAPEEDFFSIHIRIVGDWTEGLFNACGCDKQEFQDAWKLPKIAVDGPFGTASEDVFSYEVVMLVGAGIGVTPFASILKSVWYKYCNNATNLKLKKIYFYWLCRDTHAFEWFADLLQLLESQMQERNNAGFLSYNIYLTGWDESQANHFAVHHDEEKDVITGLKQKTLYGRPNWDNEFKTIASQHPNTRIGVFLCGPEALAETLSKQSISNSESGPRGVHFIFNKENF
# [19] = target: NADPH oxidase 4 (Homo sapiens) (UniProt Q9NPH5); assay: compounds shifting NOX4 Amplex Red fluorescence – cell-based, HEK293-NOX4, tetracycline-induced, NOX inhibitor project, primary screen (AID 1160); conditions: HEK293-NOX4, Amplex Red H2O2 fluorescence, 45 min; higher = more signal, called active from +8 up or from −8 down
# Chain of NADPH oxidase 4 (Homo sapiens) (Q9NPH5 whole entry, looked up): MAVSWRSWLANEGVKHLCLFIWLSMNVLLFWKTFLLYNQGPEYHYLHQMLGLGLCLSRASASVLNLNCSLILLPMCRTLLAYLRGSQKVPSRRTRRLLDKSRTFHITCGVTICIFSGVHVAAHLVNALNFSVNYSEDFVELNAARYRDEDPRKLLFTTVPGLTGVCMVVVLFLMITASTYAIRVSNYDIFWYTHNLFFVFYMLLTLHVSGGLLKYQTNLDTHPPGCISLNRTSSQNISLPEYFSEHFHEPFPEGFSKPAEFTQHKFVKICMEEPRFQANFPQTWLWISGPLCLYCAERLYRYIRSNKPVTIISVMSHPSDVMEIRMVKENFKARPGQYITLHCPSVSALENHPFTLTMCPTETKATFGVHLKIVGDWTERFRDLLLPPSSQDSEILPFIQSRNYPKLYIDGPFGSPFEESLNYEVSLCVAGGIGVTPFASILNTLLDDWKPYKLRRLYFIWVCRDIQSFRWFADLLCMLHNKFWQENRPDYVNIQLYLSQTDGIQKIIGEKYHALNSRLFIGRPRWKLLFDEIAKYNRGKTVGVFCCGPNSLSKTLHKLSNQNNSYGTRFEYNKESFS
# [20] = target: NADPH oxidase 5 (Homo sapiens) (UniProt Q96PH1); assay: compounds shifting NOX5 Amplex Red fluorescence – cell-based, HEK293-NOX5, NOX inhibitor project, primary screen (AID 1161); conditions: HEK293-NOX5, ionomycin, 45 min, higher = more signal
# Chain of NADPH oxidase 5 (Homo sapiens) (Q96PH1 whole entry, looked up): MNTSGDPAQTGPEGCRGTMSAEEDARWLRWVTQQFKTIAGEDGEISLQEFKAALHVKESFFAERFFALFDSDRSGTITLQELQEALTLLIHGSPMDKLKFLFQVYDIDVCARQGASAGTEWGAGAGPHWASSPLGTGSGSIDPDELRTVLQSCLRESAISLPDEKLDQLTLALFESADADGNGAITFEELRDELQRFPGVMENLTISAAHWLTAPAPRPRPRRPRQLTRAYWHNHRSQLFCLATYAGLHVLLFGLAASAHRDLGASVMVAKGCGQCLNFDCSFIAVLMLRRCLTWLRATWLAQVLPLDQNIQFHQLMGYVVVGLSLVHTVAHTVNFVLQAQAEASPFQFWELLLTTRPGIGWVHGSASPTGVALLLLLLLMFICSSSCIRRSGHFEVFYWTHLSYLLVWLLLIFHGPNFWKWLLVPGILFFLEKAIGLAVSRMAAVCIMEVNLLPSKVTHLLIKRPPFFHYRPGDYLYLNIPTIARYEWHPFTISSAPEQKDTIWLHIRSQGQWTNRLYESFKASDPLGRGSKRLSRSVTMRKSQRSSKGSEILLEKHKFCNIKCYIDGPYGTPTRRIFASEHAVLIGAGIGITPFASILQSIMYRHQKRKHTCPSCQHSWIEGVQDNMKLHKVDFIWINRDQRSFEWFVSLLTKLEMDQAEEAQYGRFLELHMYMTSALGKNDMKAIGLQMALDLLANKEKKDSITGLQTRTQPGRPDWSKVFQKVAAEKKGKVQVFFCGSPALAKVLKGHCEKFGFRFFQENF
smiles,measurement,setting,value
CCCC[C@H]1C[C@@H]1[C@@H]1N(P(=O)(c2ccccc2)c2ccccc2)C[C@@](O)(c2ccccc2)CC12CC2,composite z-score,[1],-0.0443
same,z-score,[2],-3.13 (inactive)
same,z-score,[3],0.922 (inactive)
same,z-score,[4],-0.185 (inactive)
same,z-score,[5],1.18 (inactive)
same,composite z-score,[6],1.15
same,composite z-score,[7],0.108
same,composite z-score,[8],-0.318
same,composite z-score,[9],0.409
same,composite z-score,[10],-1.02
same,z-score,[11],-1.84 (inactive)
same,composite z-score,[12],0.404
same,z-score,[13],2.07 (inactive)
same,z-score,[14],1.07 (inactive)
same,z-score,[15],0.425 (inactive)
same,z-score,[16],1.55 (inactive)
same,z-score,[17],-0.443
same,z-score,[18],-0.476 (inactive)
same,z-score,[19],-0.925 (inactive)
same,z-score,[20],-2.1
C[N+](C)(C)CCCC[C@@H]1NC(=O)[C@@H]2C[C@H](C(=O)NCCCCCN)[C@H](c3ccc(O)cc3)N2C1=O,composite z-score,[1],0.557
same,z-score,[2],-0.496 (inactive)
same,z-score,[3],-0.771 (inactive)
same,z-score,[4],0.143 (inactive)
same,z-score,[5],-0.441 (inactive)
same,composite z-score,[6],1.49
same,composite z-score,[7],0.491
same,composite z-score,[8],0.632
same,composite z-score,[9],0.659
same,composite z-score,[10],1.61
same,z-score,[11],1.31 (inactive)
same,composite z-score,[12],0.906
same,z-score,[13],0.455 (inactive)
same,z-score,[14],0.0158 (inactive)
same,z-score,[15],-0.284 (inactive)
same,z-score,[16],-1.78 (inactive)
same,z-score,[17],0.612
same,z-score,[18],-0.102 (inactive)
same,z-score,[19],-0.316 (inactive)
same,z-score,[20],1.33
CC(C)CCC[C@@H](C)[C@H]1CC[C@@]2(C)C3=C(CC[C@]12C)[C@@]1(C)CC[C@H](OC(=O)c2ccc(C(F)(F)F)nc2)C(C)(C)C1CC3 (stereo not given in full),composite z-score,[1],0.0419
same,z-score,[2],-0.878 (inactive)
same,z-score,[3],-0.14 (inactive)
same,z-score,[4],0.399 (inactive)
same,z-score,[5],-0.121 (inactive)
same,composite z-score,[6],0.536
same,composite z-score,[7],0.0411
same,composite z-score,[8],0.379
same,composite z-score,[9],0.347
same,composite z-score,[10],1.04
same,z-score,[11],3.47 (inactive)
same,composite z-score,[12],-0.155
same,z-score,[13],-1.05 (inactive)
same,z-score,[14],-0.693 (inactive)
same,z-score,[15],0.103 (inactive)
same,z-score,[16],-2.61 (inactive)
same,z-score,[17],2.5
same,z-score,[18],-0.971 (inactive)
same,z-score,[19],0.129 (inactive)
same,z-score,[20],0.933
C=CCC(OC(C)=O)[C@@H]1[C@@H](N(Cc2cc3ccccc3o2)C(=O)Cc2ccc(OC)cc2)c2cc(OCCCO)ccc2N1C(=O)c1ccc2ccccc2c1 (stereo not given in full),composite z-score,[1],-0.252
same,z-score,[2],-1.58 (inactive)
same,z-score,[3],-0.352 (inactive)
same,z-score,[4],1.41 (inactive)
same,z-score,[5],0.368 (inactive)
same,composite z-score,[6],-0.277
same,composite z-score,[7],-0.0791
same,composite z-score,[8],-0.748
same,composite z-score,[9],-0.502
same,composite z-score,[10],0.688
same,z-score,[11],-0.829 (inactive)
same,composite z-score,[12],-0.0252
same,z-score,[13],2.31 (inactive)
same,z-score,[14],-0.0382 (inactive)
same,z-score,[15],1.17 (inactive)
same,z-score,[16],-0.0343 (inactive)
same,z-score,[17],0.559
same,z-score,[18],-1.16 (inactive)
same,z-score,[19],-1.26 (inactive)
same,z-score,[20],1.14
CO[C@H]1O[C@H](CO)[C@@H](OC(=O)Nc2ccc(Br)cc2)[C@@H]2OC(=O)[C@H](Cc3cccc(Br)c3)C/C=C/C[C@@H](Cc3cccc(Br)c3)C(=O)O[C@@H]12,composite z-score,[1],-0.149
same,z-score,[2],-5.6 (inactive)
same,z-score,[3],-2.06 (inactive)
same,z-score,[4],-0.878 (inactive)
same,z-score,[5],0.243 (inactive)
same,composite z-score,[6],-0.174
same,composite z-score,[7],0.0387
same,composite z-score,[8],-0.541
same,composite z-score,[9],0.384
same,composite z-score,[10],1.58
same,z-score,[11],1.7 (inactive)
same,composite z-score,[12],-0.007
same,z-score,[13],2.13 (inactive)
same,z-score,[14],0.623 (inactive)
same,z-score,[15],-0.147 (inactive)
same,z-score,[16],0.951 (inactive)
same,z-score,[17],0.0914
same,z-score,[18],-1.42 (inactive)
same,z-score,[19],-0.686 (inactive)
same,z-score,[20],0.0667
CC=CC(O)C1C=CC2C(=O)N(C)C(=O)C2N1N(c1ccccc1)c1ccccc1 (stereo not given),composite z-score,[1],0.16
same,z-score,[2],0.695 (inactive)
same,z-score,[3],0.305 (inactive)
same,z-score,[4],-0.326 (inactive)
same,z-score,[5],0.493 (inactive)
same,composite z-score,[6],0.29
same,composite z-score,[7],0.0536
same,composite z-score,[8],2.7
same,composite z-score,[9],1.3
same,composite z-score,[10],0.306
same,z-score,[11],-1.3 (inactive)
same,composite z-score,[12],-0.101
same,z-score,[13],-0.553 (inactive)
same,z-score,[14],0.603 (inactive)
same,z-score,[15],-0.461 (inactive)
same,z-score,[16],1.12 (inactive)
same,z-score,[17],-0.674
same,z-score,[18],-0.633 (inactive)
same,z-score,[19],-0.176 (inactive)
same,z-score,[20],-0.111
CCCC(=O)N(CCc1c[nH]c2ccccc12)[C@@H]1CC(C(=O)NCCO)=C[C@H](Oc2c(I)cc(CO)cc2OC)[C@H]1O,composite z-score,[1],-0.0727
same,z-score,[2],-0.0737 (inactive)
same,z-score,[3],-0.396 (inactive)
same,z-score,[4],0.486 (inactive)
same,z-score,[5],-0.887 (inactive)
same,composite z-score,[6],-0.268
same,composite z-score,[7],-0.128
same,composite z-score,[8],-0.24
same,composite z-score,[9],0.0165
same,composite z-score,[10],-0.251
same,z-score,[11],1.57 (inactive)
same,composite z-score,[12],-0.275
same,z-score,[13],13.2 (active)
same,z-score,[14],1.47 (inactive)
same,z-score,[15],2.04 (inactive)
same,z-score,[16],0.501 (inactive)
same,z-score,[17],0.968
same,z-score,[18],-0.674 (inactive)
same,z-score,[19],1.07 (inactive)
same,z-score,[20],1.16
COc1ccc(C(O)C2C=CC3C(=O)N(C)C(=O)C3N2NC(=O)OC(C)(C)C)c2ccccc12 (stereo not given),composite z-score,[1],0.364
same,z-score,[2],-0.144 (inactive)
same,z-score,[3],-0.0855 (inactive)
same,z-score,[4],1.58 (inactive)
same,z-score,[5],-0.0415 (inactive)
same,composite z-score,[6],1.13
same,composite z-score,[7],-0.137
same,composite z-score,[8],0.177
same,composite z-score,[9],0.644
same,composite z-score,[10],-0.416
same,z-score,[11],-1.17 (inactive)
same,composite z-score,[12],0.445
same,z-score,[13],1.9 (inactive)
same,z-score,[14],1.09 (inactive)
same,z-score,[15],0.0084 (inactive)
same,z-score,[16],1.2 (inactive)
same,z-score,[17],-1.16
same,z-score,[18],-0.674 (inactive)
same,z-score,[19],-1.92 (inactive)
same,z-score,[20],0.384
C=CCN1Cc2ccccc2[C@@H]2OC(c3ccc(OCCCO)cc3)=N[C@]2(CCS(=O)(=O)c2ccccc2)C1=O,composite z-score,[1],1.02
same,z-score,[2],-2.93 (inactive)
same,z-score,[3],-0.491 (inactive)
same,z-score,[4],2.65 (inactive)
same,z-score,[5],-0.821 (inactive)
same,composite z-score,[6],0.316
same,composite z-score,[7],0.122
same,composite z-score,[8],0.625
same,composite z-score,[9],0.969
same,composite z-score,[10],1.77
same,z-score,[11],0.576 (inactive)
same,composite z-score,[12],0.415
same,z-score,[13],27.2 (active)
same,z-score,[14],20.3 (active)
same,z-score,[15],2.26 (inactive)
same,z-score,[16],3.22 (inactive)
same,z-score,[17],-0.0454
same,z-score,[18],-1.38 (inactive)
same,z-score,[19],0.827 (inactive)
same,z-score,[20],0.0284

# Reference: PubChem BioAssay
